According to PubChem BioAssay (NCATS):
Several values for one entry are separate records, joined by “and”; a condition that tells them apart may be missing. Identical values can stand only once. Results filed as inconclusive are left out. Activity calls are given as the source filed them. Unless noted, the call rests on the fitted dose curve; in most records, active means well fitted curve in the direction sought with a large enough effect; inconclusive means small, poorly fitted or top-dose-only effect, or another doubt; inactive means no such curve, though single readings can be large; an effect the other way counts as inactive or inconclusive.

What was measured:
[1] = MultiTox-Fluor Cytotoxicity Assay - LYMP1-001 - Dead Cells (AID 946);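 further: 0% = DMSO and 100% = tetraoctylammonium bromide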
Summary of the method: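 LYMP1-001 lymphoblastoid cells (2500/well) treated 16 h at 37 C. Dead-cell protease cleavage of bis-AAF-R110 read at Ex/Em 485/520. Normalized to DMSO and 15 uM tetraoctylammonium bromide; AC50 from Hill fits.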

[2] = MultiTox-Fluor Cytotoxicity Assay - LYMP1-002 - Live Cells (AID 955); further: on the % scale 0 is the no-effect control and ±100 the full control effect
Summary of the method: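 Read-out is live-cell protease activity (cell-permeant GF-AFC substrate, fluorescence Ex/Em=405/510), where a decrease indicates acute toxicity. Human lymphoblastoid cells were treated 16 hours at 37 C in a concentration series, and AC50 values came from standard Hill modelling.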

[3] = MultiTox-Fluor Cytotoxicity Assay - LYMP1-003 - Dead Cells (AID 961);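 further: 0% = DMSO and 100% = tetraoctylammonium bromide; nearly all actives have a fitted effect of over 70% in size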
Summary of the method: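 LYMP1-003 human lymphoblastoid cells (2500/well) exposed to compound 16 h at 37 C in complete medium; dead-cell protease read with bis-AAF-R110 fluorescence (Ex/Em 485/520) after 60 min at room temperature. Normalized to DMSO and 15 uM tetraoctylammonium bromide; AC50 from Hill fit.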

[4] = MultiTox-Fluor Cytotoxicity Assay - LYMP1-003 - Live Cells (AID 962);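 further: 0% = DMSO only and full loss = 92 µM tetraoctylammonium bromide; cytotoxic hits lower the live-cell protease signal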
Summary of the method: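 qHTS, 1536-well; 2500 cells/well LYMP1-003; 5 hr 37 C settle; cpd 16 hr 37 C; MultiTox-Fluor reagent 60 min RT; live-cell protease fluor. 405/510; Hill-fit AC50; tetraoctylammonium bromide pos. ctrl.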

[5] = Cell Viability - LYMP1-003 - Assay at 40 hr (AID 964); further: series mostly up to about 92 µM; on the % scale 0 is the no-effect control and ±100 the full control effect; nearly all actives have a fitted effect of over 60% in size
Summary of the method: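 Cells were seeded at 2500 per well and incubated 5 hr at 37 C. Compounds were added across a concentration series and left 40 hr at 37 C. CellTiter-Glo was added for 30 min at room temperature before luminescence reading.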

[6] = Cell Viability - LYMP2-011 (AID 969);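 further: 0% = DMSO only and full inhibition = 92 µM tetraoctylammonium bromide; nearly all actives have a fitted effect of over 60% in size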
Summary of the method: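 2500 cells/well, 5 hr 37 C; compound added, 24 hr 37 C; CellTiter-Glo 30 min RT; luminescence. qHTS concentration-response, Hill-equation AC50. Tetraoctylammonium bromide positive control.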

[7] = Cell Viability - LYMP2-013 (AID 970);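 further: series mostly up to about 92 µM; 0% = DMSO only and full inhibition = tetraoctylammonium bromide control; nearly all actives have a fitted effect of over 55% in size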
Summary of the method: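 qHTS; 2500 lymphoblastoid cells/well; 5 hr 37 C settle; cpd 24 hr 37 C; CellTiter-Glo, 30 min RT; luminescence. AC50 = Hill fit.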

[8] = Cell Viability - LYMP2-017 (AID 972); further: series mostly up to about 92 µM; on the % scale 0 is the no-effect control and ±100 the full control effect; nearly all actives have a fitted effect of over 55% in size
Summary of the method: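 2500 cells/well, 5 h 37 C; cpd 24 h 37 C in complete medium; CellTiter-Glo, 30 min RT; luminescence (ATP). AC50 via Hill fit, qHTS.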

[9] = Cell Viability - LYMP2-002 (AID 977);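 further: series mostly up to about 92 µM; compound exposure lasted 24 h at 37 °C; plate controls were DMSO only for no effect and 92 µM tetraoctylammonium bromide for full effect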
Summary of the method: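 Human lymphoblastoid LYMP2-002 cells, 2500 per well, exposed to compounds for 24 h at 37 C in complete medium; viability read as intracellular ATP by CellTiter-Glo luminescence, AC50 from Hill fits.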

[10] = Cell Viability - LYMP2-006 (AID 978); further: series mostly up to about 92 µM; on the % scale 0 is the no-effect control and ±100 the full control effect; nearly all actives have a fitted effect of over 60% in size
Summary of the method: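 Human lymphoblastoid cells, 2500 per well, were preincubated 5 hr at 37 C, then exposed to compounds for 24 hr at 37 C in complete medium. Viability was read as intracellular ATP by CellTiter-Glo luminescence; AC50 from Hill-equation fits of qHTS concentration-response data.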

[11] = Cell Viability - LYMP2-007 (AID 979);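 further: cells exposed to compound for 24 h before reading; 0% = DMSO only and the negative end = 92 µM tetraoctylammonium bromide; nearly all actives have a fitted effect of over 60% in size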
Summary of the method: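 Luminescent ATP signal (CellTiter-Glo) serves as the viability read-out after 24 hr compound treatment of lymphoblastoid cells in complete medium at 37 C. Concentration-response data were fitted to the Hill equation to give AC50 values.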

[12] = Cell Viability - LYMP2-010 (AID 981); further: on the % scale 0 is the no-effect control and ±100 the full control effect; nearly all actives have a fitted effect of over 55% in size
Summary of the method: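 Luminescent ATP signal (CellTiter-Glo) served as the viability read-out. Cells of the human lymphoblastoid line were treated with compound over a concentration range for 24 hours at 37 C, and AC50 values came from Hill-equation modeling.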

[13] = Cell Viability - LYMP2-012 (AID 982);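 further: cellular ATP by luciferase luminescence where a drop means cytotoxicity; cells exposed to compound for one day before reading; 0% = DMSO only and full loss = 92 µM tetraoctylammonium bromide; nearly all actives have a fitted effect of over 55% in size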
[14] = Cell Viability - LYMP2-016 (AID 984)
Summary of the method: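 Human lymphoblastoid cells (LYMP2-016), 2500/well in complete medium, preincubated 5 hr at 37 C, then compound-treated 24 hr at 37 C. Intracellular ATP read by CellTiter-Glo luminescence after 30 min at room temperature; AC50 from Hill-equation concentration-response fits.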

[15] = Cell Viability - LYMP2-018 (AID 985);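 further: compound exposure lasted 24 hr at 37 °C; plate controls were DMSO only for no effect and tetraoctylammonium bromide at 92 µM for full effect; nearly all actives have a fitted effect of over 50% in size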
Summary of the method: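 Luminescent ATP signal (CellTiter-Glo, read after 30 min at room temperature) reports viable cells after 24 hr compound treatment at 37 C. Concentration-response data were fitted to the standard Hill equation for AC50.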

[16] = Cell Viability - LYMP2-020 (AID 986)
Summary of the method: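 Luminescent ATP signal (CellTiter-Glo, 30 min at room temperature) is the read-out after 24 h compound treatment of lymphoblastoid cells at 37 C. AC50 values come from Hill-equation fits across concentrations.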

[17] = Cell Viability - LYMP2-022 (AID 987)
Summary of the method: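 qHTS: human lymphoblastoid cells 2500/well; 5 hr 37 C; cpd added; 24 hr 37 C; CellTiter-Glo, 30 min RT; luminescence. AC50 via Hill fit; tetraoctylammonium bromide positive ctrl.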

[18] = Cell Viability - LYMP2-024 (AID 988)
Summary of the method: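 Steps: seed 2500 cells/well, 5 hr 37 C; add compound, 24 hr 37 C; add CellTiter-Glo, 30 min room temperature; read luminescence. AC50 derived by Hill modelling of concentration-dependent ATP loss.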

[19] = qHTS assay for small molecule agonists of the antioxidant response element (ARE) signaling pathway measured by Nrf2-dependant transcriptional activity - cell viability counter screen (AID 720653; active means well fitted curve in the direction sought with a large enough effect in the repeat runs; an effect the other way counts as inactive or inconclusive; further: on the % scale 0 is the no-effect control and ±100 the full control effect); conditions: ARE-bla HepG2 viability, CellTiter-Glo ATP luminescence, 16 h; max response: hits give low values
Summary of the method: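 ARE-bla HepG2 cells treated with compounds for 16 h at 37C; this counter screen measures viability as intracellular ATP by CellTiter-Glo luminescence after 30 min at room temperature.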

[20] = qHTS assay for cell viability of HEK293 cells (AID 743288); conditions: ATP luminescence (CellTiter-Glo), 18 h; max response: hits give low values; further: on the % scale 0 is the no-effect control and ±100 the full control effect; nearly all actives have a fitted effect of over 50% in size
Summary of the method: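 Parental HEK293 cells were seeded at 2,000 cells/well, rested at least 5 h at 37 C, then exposed to compounds in DMSO for 18 h at 37 C. Viability was read as ATP-dependent luciferase luminescence after 30 min at room temperature.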

CCCCCCCCO
inactive: Potency [1] | Potency [2] | Potency [3] | Potency [4] | Potency [5] | Potency [6] | Potency [7] | Potency [8] | Potency [9] | Potency [10] | Potency [11] | Potency [12] | Potency [13] | Potency [14] | Potency [15] | Potency [16] | Potency [17] | Potency [18] | max response [19] -1.13% and 11.2% and -1.97% | max response [20] 3.94% and -5.81% and -6.7%

ClCCCl
inactive: Potency [1] | Potency [2] | Potency [3] | Potency [4] | Potency [5] | Potency [6] | Potency [7] | Potency [8] | Potency [9] | Potency [10] | Potency [11] | Potency [12] | Potency [13] | Potency [14] | Potency [15] | Potency [16] | Potency [17] | Potency [18] | max response [19] 20.3% and 6% and -12.9% | max response [20] -0.0928% and -7.5% and -2.25%

COC(=O)CCCCC(=O)OC
inactive: Potency [1] | Potency [2] | Potency [3] | Potency [4] | Potency [5] | Potency [6] | Potency [7] | Potency [8] | Potency [9] | Potency [10] | Potency [11] | Potency [12] | Potency [13] | Potency [14] | Potency [15] | Potency [16] | Potency [17] | Potency [18] | max response [19] -2.58% and 2.67% and 6.18% | max response [20] -0.912% and -4.94% and -1.91%

c1ccccc1
inactive: Potency [1] | Potency [2] | Potency [3] | Potency [4] | Potency [5] | Potency [6] | Potency [7] | Potency [8] | Potency [9] | Potency [10] | Potency [11] | Potency [12] | Potency [13] | Potency [14] | Potency [15] | Potency [16] | Potency [17] | Potency [18] | max response [19] -0.292% [middle of 4 runs] | max response [20] 0.515% [middle of 4 runs]

Clc1cc(Cl)c(Cl)cc1Cl
inactive: Potency [1] | Potency [2] | Potency [3] | Potency [4] | Potency [5] | Potency [6] | Potency [7] | Potency [8] | Potency [9] | Potency [10] | Potency [11] | Potency [12] | Potency [13] | Potency [14] | Potency [15] | Potency [16] | Potency [17] | Potency [18] | max response [19] 2.91% and 4.61% | max response [20] 3.48% and -4.31%

C1OCOCO1
inactive: Potency [1] | Potency [2] | Potency [3] | Potency [4] | Potency [5] | Potency [6] | Potency [7] | Potency [8] | Potency [9] | Potency [10] | Potency [11] | Potency [12] | Potency [13] | Potency [14] | Potency [15] | Potency [16] | Potency [17] | Potency [18] | max response [19] -3.94% | max response [20] -3.72%

CCC(C)c1ccccc1O (stereo not given)
inactive: Potency [1] | Potency [2] | Potency [3] | Potency [4] | Potency [5] | Potency [6] | Potency [7] | Potency [8] | Potency [9] | Potency [10] | Potency [11] | Potency [12] | Potency [13] | Potency [14] | Potency [15] | Potency [16] | Potency [17] | Potency [18] | max response [19] 15.2% and -6.24% and -8.74% | max response [20] 12.6% and 1.15% and -2.8%

CCCCC(CC)CN (stereo not given)
inactive: Potency [1] | Potency [2] | Potency [3] | Potency [4] | Potency [5] | Potency [6] | Potency [7] | Potency [8] | Potency [9] | Potency [10] | Potency [11] | Potency [12] | Potency [13] | Potency [14] | Potency [15] | Potency [16] | Potency [17] | Potency [18] | max response [19] -5.16% and -12.4% | max response [20] 2.8% and -10%

COC(=O)c1ccc(C)cc1
inactive: Potency [1] | Potency [2] | Potency [3] | Potency [4] | Potency [5] | Potency [6] | Potency [7] | Potency [8] | Potency [9] | Potency [10] | Potency [11] | Potency [12] | Potency [13] | Potency [14] | Potency [15] | Potency [16] | Potency [17] | Potency [18] | max response [19] 2.73% and -0.323% | max response [20] 4.41% and -4.05%

C=CCOC(=O)c1ccccc1C(=O)OCC=C
inactive: Potency [1] | Potency [2] | Potency [3] | Potency [4] | Potency [5] | Potency [6] | Potency [7] | Potency [8] | Potency [9] | Potency [10] | Potency [11] | Potency [12] | Potency [13] | Potency [14] | Potency [15] | Potency [16] | Potency [17] | Potency [18] | max response [19] -21% and -8.82% | max response [20] 7.73% and -19.3%
